A short description of assay [1]: P-glycoprotein substrates identified in KB-8-5-11 adenocarcinoma cell line, qHTS therapeutic library screen (AID 1346987). Further: nearly all actives have a fitted effect of over 65% in size. In a few lines:
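Steps: plate 500 KB-8-5-11 cells/well in DMEM + 10% FCS (colchicine removed); pin compounds in dose-response; incubate 72 h, 37 degree C, 5% CO2; add CellTiter-Glo, 5 min; read luminescence.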

Assay [2] in a line: NS1 protein of Zika virus - qHTS assay to identify small molecule inhibitors in human HEK 293 cells (AID 1347053). Further: nearly all actives have a fitted effect of over 55% in size. In short, it runs like this:
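HEK 293 cells pretreated with compound for 1 h, then infected with ZIKV MR766 (MOI 0.5) for 24 h at 37 C. NS1 detected by TR-FRET with two anti-NS1 antibodies; normalized to uninfected (0%) and infected (100%) wells.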

Assay [3] in a line: qHTS of pediatric cancer cell lines to identify multiple opportunities for drug repurposing: Primary screen for TC32 cells (AID 1347089). Further: nearly all actives have a fitted effect of over 60% in size. In short, it runs like this:
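In the primary qHTS, MIPE compounds were tested at 11 concentrations (0.78 nM to 46 µM) and NPC compounds at 8 (0.59 nM to 46 µM) on TC32 cells for 48 h. CellTiter-Glo luminescence gave viability.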

“And” between values parts separate entries of the source, which are not always exact repeats. Equal values may be shown once. Results filed as inconclusive are left out. Some compounds were tested as several samples or in several runs, with calls that do not always agree. The source made the active and inactive calls. The call rests on the fitted dose curve; in most records, active means well fitted curve in the direction sought with a large enough effect; inconclusive means small, poorly fitted or top-dose-only effect, or another doubt; inactive means no such curve, though single readings can be large; an effect the other way counts as inactive or inconclusive. Peptide text beside a SMILES is read from it.
Potency means the concentration at half of the fitted maximal effect.

Take `CCOc1cc(CC(=O)N[C@@H](CC(C)C)c2ccccc2N2CCCCC2)ccc1C(=O)O`: the Potency entry in assay [1], in assay [2] and in assay [3] was “inactive” throughout.

As to `O=C(O)CCNC(=O)c1ccc(N=Nc2ccc(O)c(C(=O)O)c2)cc1`, the Potency entry in assay [1], in assay [2] and in assay [3] was “inactive” each time.

Consider `Cc1cc(=O)oc2cc(O)ccc12`, for which the Potency result in assay [1], in assay [2] and in assay [3] was “inactive” in each case.

On to `Cc1nc(Nc2ncc(C(=O)Nc3c(C)cccc3Cl)s2)cc(N2CCN(CCO)CC2)n1`, for which the Potency entry in assay [1], in assay [2] and in assay [3] was “inactive” throughout.

On to `COC(=O)C1=C(C)NC(C)=C(C(=O)OCCCN2CCC(c3ccccc3)(c3ccccc3)CC2)C1c1cccc([N+](=O)[O-])c1` (stereo not drawn), for which, in assay [1], the Potency entry is “inactive and 10.3 µM (active)”. The Potency result in assay [2] and in assay [3] was “inactive” each time.

Regarding `Oc1ccc(OCc2ccccc2)cc1`, the Potency result in assay [1], in assay [2] and in assay [3] was “inactive” throughout.

On to `CN(C)c1ccc(O)c2c1C[C@H]1C[C@H]3[C@H](N(C)C)C(=O)C(C(N)=O)=C(O)[C@@]3(O)C(=O)C1=C2O`, for which the Potency result in assay [1], in assay [2] and in assay [3] was “inactive” in each case.

For the compound `Cc1c(C(=O)NN2CCCCC2)nn(-c2ccc(Cl)cc2Cl)c1-c1ccc(Cl)cc1`, the Potency was 20.6 µM (active) in assay [1] and 18.7 µM (active) in assay [2]. In addition, in assay [3], the Potency result is “inactive”.

Take `C=C(c1ccc(C(=O)O)cc1)c1cc2c(cc1C)C(C)(C)CCC2(C)C`: the Potency entry in assay [1], in assay [2] and in assay [3] was “inactive” in each case.

Take `c1ccc2[nH]c(-c3cscn3)nc2c1`: the Potency entry in assay [1], in assay [2] and in assay [3] was “inactive” throughout.

Consider `Cc1ccc(NC(=O)c2ccc(CN3CCN(C)CC3)cc2)cc1Nc1nccc(-c2cccnc2)n1`, for which the Potency entry in assay [1], in assay [2] and in assay [3] was “inactive” in each case.

As to `CC1Cc2ccccc2N1NC(=O)c1ccc(Cl)c(S(N)(=O)=O)c1` (stereo not drawn), the Potency result in assay [1], in assay [2] and in assay [3] was “inactive” each time.

Regarding `Cc1cc(=O)c2c(O)c3c(O)cc(=O)c4c3c3c(cc(O)c1c23)C(C)(C)C=4O`, the Potency in assay [1] was 1.46 µM (active) and 4.69 µM (active). Besides, the Potency result in assay [2] and in assay [3] was “inactive” in each case.

On to `Cc1nc2n(c(=O)c1CCN1CCC(c3noc4cc(F)ccc34)CC1)CCCC2`, for which the Potency result in assay [1] is “inactive and 8.2 µM (active)”. Besides, the Potency result in assay [2] and in assay [3] was “inactive” in each case.

Regarding `Nc1ncn([C@H]2C[C@H](O)[C@@H](CO)O2)c(=O)n1`, the Potency entry in assay [1], in assay [2] and in assay [3] was “inactive” throughout.

With `CN(C)CCc1c[nH]c2ccc(Cn3cncn3)cc12`, the Potency result in assay [1], in assay [2] and in assay [3] was “inactive” throughout.

As to `CC1=C(C)C(=O)C(C(CCCCCC(=O)O)c2ccccc2)=C(C)C1=O` (stereo not drawn), the Potency entry in assay [1], in assay [2] and in assay [3] was “inactive” in each case.

Take `CN1C(C(=O)Nc2ccccn2)=C(O)c2sccc2S1(=O)=O`: the Potency result in assay [1], in assay [2] and in assay [3] was “inactive” in each case.

In the case of `CCCCc1ccc2nc(NC(=O)OC)[nH]c2c1`, the Potency was 11.8 nM (active) and 111 nM (active) in assay [1]; 1.32 µM (active) and inactive in assay [2]; 117 nM (active) and 47 nM (active) in assay [3].

In the case of `CC(C)(S)[C@@H](N)C(=O)O`, the Potency result in assay [1], in assay [2] and in assay [3] was “inactive” each time.

For the compound `CN(c1nccc(=O)[nH]1)C1CCN(c2nc3ccccc3n2Cc2ccc(F)cc2)CC1`, the Potency result in assay [1], in assay [2] and in assay [3] was “inactive” throughout.

Turning to `Cc1cc2cc3c(C)cc(=O)oc3c(C)c2o1`, the Potency result in assay [1], in assay [2] and in assay [3] was “inactive” each time.

Take `O=c1oc2cc(O)ccc2s1`: the Potency entry in assay [1], in assay [2] and in assay [3] was “inactive” throughout.

For `C=CCc1cc(OC)c(O)c(C(=O)NCCO)c1`, the Potency result in assay [1], in assay [2] and in assay [3] was “inactive” throughout.

In the case of `C[C@H](Cn1cnc2c(N)ncnc21)OCP(=O)(O)O`, the Potency entry in assay [1], in assay [2] and in assay [3] was “inactive” throughout.

As to `C[C@]12CCC(=O)C=C1CC[C@@H]1[C@H]2[C@@H](O)C[C@@]2(C)[C@H]1CC[C@]2(O)C(=O)CO`, the Potency result in assay [1], in assay [2] and in assay [3] was “inactive” each time.

In the case of `CC[C@]1(O)C[C@H]2CN(CCc3c([nH]c4ccccc34)[C@@](C(=O)OC)(c3cc4c(cc3OC)N(C=O)[C@H]3[C@@](O)(C(=O)OC)[C@H](OC(C)=O)[C@]5(CC)C=CCN6CC[C@]43[C@@H]65)C2)C1`, the Potency in assay [1] is 1.05 µM (active); in assay [2], 1.18 µM (active) and inactive; in assay [3], 33 nM (active) and 83.6 nM (active).

Turning to `CNC[C@@H](O)[C@@H](O)[C@H](O)[C@H](O)CO`, the Potency entry in assay [1], in assay [2] and in assay [3] was “inactive” each time.

On to `CCCOc1ccc2nc(NC(=O)OC)[nH]c2c1`, for which the Potency is 231 nM (active) and 651 nM (active) and 11.8 nM (active) in assay [1]; 0.0469 µM (active) in assay [2]; 187 nM (active) and 131 nM (active) in assay [3].

As for `CCN(CCO)CCCC(C)Nc1ccnc2cc(Cl)ccc12` (stereo not drawn), the Potency entry in assay [1], in assay [2] and in assay [3] was “inactive” throughout.

Take `COC(=O)[C@H](Cc1ccccc1)NC(=O)[C@@H](N)CC(=O)O` (H-Asp-Phe-OMe): the Potency entry in assay [1], in assay [2] and in assay [3] was “inactive” each time.

Values taken from PubChem BioAssay (NCATS).
